Data: PubChem BioAssay (NCI)
The panel holds about 79,000 compounds, 15% with a hit somewhere; the sample as a whole holds those more often. No stated cut-off is given here; in the data, active means growth inhibition above about 70%; inactive means the rest.

What was measured:
[1] = NCI Yeast Anticancer Drug Screen. Data for the rad50 strain (AID 155);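 further: 0% = growth of vehicle-only cultures of the same strain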; conditions: S. cerevisiae rad50 strain growth inhibition; at 50.0 µM; hits give high values
In short: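 Vehicle-treated cultures provide the reference for the growth inhibition reported for compound-exposed, repair-deficient yeast.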

[2] = NCI Yeast Anticancer Drug Screen. Data for the mec2-1 strain (AID 157); conditions: S. cerevisiae mec2-1 strain, at 50.0 µM, hits give high values
In short: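 Strain: mec2-1 (DNA repair/cell cycle alteration). Compound exposure, then growth measured; inhibition expressed relative to vehicle.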

[3] = NCI Yeast Anticancer Drug Screen. Data for the sgs1 mgt1 strain (AID 161);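 further: 0% = growth of cultures given vehicle only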; conditions: S. cerevisiae sgs1 mgt1 strain, at 50.0 µM, hits give high values
In short: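 Inhibition of yeast growth, normalised to vehicle-treated controls, is reported for a strain bearing genetic alterations in DNA damage repair.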

[4] = NCI Yeast Anticancer Drug Screen. Data for the cln2 rad14 strain (AID 165);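 further: 0% = growth equal to vehicle treated cultures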; conditions: S. cerevisiae cln2 rad14 strain, at 50.0 µM, hits give high values
In short: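 Compounds are applied to the cln2 rad14 yeast strain, and growth is then compared with that of vehicle-treated cultures to give inhibition.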

[5] = NCI Yeast Anticancer Drug Screen. Data for the bub3 strain (AID 167); conditions: S. cerevisiae bub3 mutant strain, at 50.0 µM, hits give high values
In short: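 Mutant yeast screening strain plus compound; vehicle-treated cultures serve as the 0% inhibition reference.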

[6] = NCI Yeast Anticancer Drug Screen. Data for the mlh1 rad18 strain (AID 175); conditions: S. cerevisiae mlh1 rad18 strain growth inhibition; at 50.0 µM; hits give high values
In short: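 Read-out is yeast growth inhibition, calculated against vehicle-only controls. The compound was applied to a strain engineered with DNA damage repair alterations.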

Measured: growth inhibition

CCOC(=O)c1cc2sc(NC(=O)c3ccco3)nc2o1
inactive: [1] 10.8% | [2] 12.2% | [3] 48.8% | [4] 4.3% | [5] 6.6% | [6] 27.6%

Cc1ccc(Cc2ccc(CCc3ccc(Cc4ccc(C)cc4)cc3)cc2)cc1
inactive: [1] 10.2% | [2] 7.15% | [3] 18.6% | [4] 32.4% | [5] 12.2% | [6] 11.5%

FC(F)(F)c1cccc(C=NC23CC4CC(CC(C4)C2)C3)c1
inactive: [1] -16.4% | [2] -14.6% | [3] -2.05% | [4] 10.4% | [5] -30% | [6] 8.75%

Oc1cc(O)c(Cl)cc1Cl
inactive: [1] 15.4% | [2] -4.25% | [3] -22.8% | [4] -2.95% | [5] -12.3% | [6] 23.3%

Cc1cc(NC(=S)Nc2ccccc2)c(NC(=S)Nc2ccccc2)cc1C
inactive: [1] 2.1% | [2] -25.2% | [3] 1.55% | [4] 6.7% | [5] 3.2% | [6] 3.2%

CCCCCCCCCCCCCC(=O)OCCN(C)C
inactive: [1] 4.1% | [2] -2.6% | [3] 7.7% | [4] -32.6% | [5] -14.4% | [6] -12.4%

O=C(NC(=S)Nc1cccc2ccccc12)c1ccccc1F
inactive: [1] 30.9% | [2] 15.1% | [3] 37.1% | [4] 5.3% | [5] 44% | [6] 28.4%

CN(C)c1ccc([O-])cc1.CN(C)c1ccc([O-])cc1.CN(C)c1ccc([O-])cc1.CN(C)c1ccc([O-])cc1.[Ti+4]
inactive: [1] 26.9% | [2] -19.4% | [3] 4.65% | [4] 19.3% | [5] 4.95% | [6] -2.6%

CCOC(=O)C1C(C)=CC(=O)CC1C (configuration not stated)
inactive: [1] 19.8% | [2] 1.65% | [3] 21.9% | [4] -4.8% | [5] 4.5% | [6] 4.45%

O=C(O)C12CC3(C(=O)O)CC(C(=O)O)(CC(C(=O)O)(C1)C3=O)C2=O
inactive: [1] -11.3% | [2] 13.4% | [3] -24.4% | [4] -4.15% | [5] -28.1% | [6] 17.3%

Cc1ncc([N+](=O)[O-])n1CCNS(=O)(=O)CCCn1ccnc1[N+](=O)[O-]
inactive: [1] -4.85% | [2] -17.1% | [3] -18.9% | [4] -25.7% | [5] -18.5% | [6] -58.7%

CCOC(=O)c1ccc(NC(=O)CCCCl)cc1
inactive: [1] 6.15% | [2] -14.2% | [3] -8.75% | [4] 8.55% | [5] 12.7% | [6] -24.3%

CC(=O)Nc1[nH]ncc1C#N
inactive: [1] 3.05% | [2] -8% | [3] -0.2% | [4] -12.4% | [5] 13.3% | [6] 18%

ClCCn1nc2c(c1-c1ccccc1)CCc1ccccc1-2
inactive: [1] -8% | [2] -1.05% | [3] -10.4% | [4] -19.4% | [5] 11.1% | [6] -2.85%

CCOC(=O)C(C)(C)c1ccc(OC)cc1
inactive: [1] -14.2% | [2] -3.6% | [3] -8.6% | [4] -18.9% | [5] 2.6% | [6] -16.2%

CCC(=O)Oc1c2ccsc2c(OC(=O)CC)c2ccsc12
inactive: [1] 29.1% | [2] 6.6% | [3] 32.1% | [4] -3.2% | [5] 29.4% | [6] 13.7%

O=C(CCc1nnc2s/c(=C\c3ccccc3Cl)c(=O)n12)Nc1cc(Cl)ccc1Cl
inactive: [1] 2.9% | [2] -14.7% | [3] -36.8% | [4] -21.8% | [5] -4.8% | [6] -15.1%

CCCC(C)c1ccc(C(=O)O)cc1 (configuration not stated)
inactive: [1] 10.2% | [2] -10.7% | [3] 4.45% | [4] 11.2% | [5] -18.1% | [6] 20.9%

CCOC(=O)C1CC(C)c2[nH]c3ccccc3c21 (configuration not stated)
inactive: [1] 2.2% | [2] 6.9% | [3] -5.15% | [4] -25% | [5] -12% | [6] -13%

[Cl][Pt+2][Cl].[NH-]c1cccc(C(F)(F)F)c1.[NH-]c1cccc(C(F)(F)F)c1
inactive: [1] 2.1% | [2] 12.2% | [3] -6.35% | [4] 7.05% | [5] -22.8% | [6] -11.9%

O=C(NC1CCCCC1C1CCCCC1)c1ccc(Cl)cc1 (configuration not stated)
inactive: [1] 1.55% | [2] 2.5% | [3] -1.3% | [4] -10.9% | [5] 7.15% | [6] 6.45%

Cc1nc(-n2nc(-c3ccccc3)cc2-c2ccccc2)sc1C(=O)/C=C/c1ccc(Cl)c(Cl)c1
inactive: [1] 53.2% | [2] 4.55% | [3] 6.8% | [4] 21.1% | [5] 22.4% | [6] 12.8%

O=NN(CCCl)C(=O)NCc1ccc[n+]([O-])c1
inactive: [1] 19.7% | [2] 8.6% | [3] -2% | [4] 4.25% | [5] 2.2% | [6] 8.2%

CCCCCCC(C)C(C#N)C(=O)OCC (configuration not stated)
inactive: [1] -11.8% | [2] -11.8% | [3] -26.1% | [4] -4.15% | [5] -16.6% | [6] -14.3%

COC(=O)CCC(=O)CC(=O)C(=O)Nc1ccc(F)cc1
inactive: [1] 3.2% | [2] 3.75% | [3] -1.7% | [4] -2.6% | [5] -15.6% | [6] 7.75%

CN1CNC(=S)NC1
inactive: [1] 10.2% | [2] -7.85% | [3] 11% | [4] 17.6% | [5] 20.9% | [6] 15.2%

CCOC(C)(C(=O)O)c1cccc2ccccc12 (configuration not stated)
inactive: [1] -20.4% | [2] -11% | [3] -7.95% | [4] 0.4% | [5] -8.8% | [6] 14.8%

Cc1ccc(S(=O)(=O)N(C)C(C(=O)O)c2ccccc2)cc1 (configuration not stated)
inactive: [1] 22.4% | [2] -1.35% | [3] 7.15% | [4] -20.6% | [5] -7.8% | [6] 3%

CC1=C(C(=O)Nc2cc(F)c(F)cc2F)C(c2cccc([N+](=O)[O-])c2)C(C(=O)Nc2ccccc2C(F)(F)F)=C(C)N1 (configuration not stated)
inactive: [1] 20.4% | [2] 21.8% | [3] 8.4% | [4] 2.15% | [5] 9.75% | [6] -2.65%

O=C(c1nc2ccc(Cl)cc2[nH]c1=O)C(O)c1ccccc1 (configuration not stated)
inactive: [1] 47.5% | [2] 6.95% | [3] 39.4% | [4] 42.9% | [5] 28.9% | [6] 41.8%

COc1cc(C(c2ccc(N(Cc3ccccc3)Cc3ccccc3)cc2NC(C)=O)c2ccc(N(Cc3ccccc3)Cc3ccccc3)cc2NC(C)=O)ccc1O
inactive: [1] 2.75% | [2] 2.05% | [3] -11.4% | [4] -8.2% | [5] -5.1% | [6] 38.2%

CCN(CC)C(=O)C(C)=O
inactive: [1] 8.55% | [2] 1.6% | [3] -12.4% | [4] 12.9% | [5] 1.2% | [6] 12.9%

CC(=O)OCC1OC(n2cc(I)c(=O)[nH]c2=O)C(OC(C)=O)C(OC(C)=O)C1OC(C)=O (configuration not stated)
inactive: [1] -29.9% | [2] -22.1% | [3] -12.2% | [4] -27.4% | [5] -29.5% | [6] -13.2%

Cc1[nH]c2ccccc2c1C(=O)Cc1ccc(Cl)cc1Cl
inactive: [1] -3.6% | [2] 31.8% | [3] 32.2% | [4] -4.35% | [5] 23.8% | [6] 33.4%

COc1ccc(C2=NN(C(C)=O)C(c3cc(OC)c(OC)cc3N)S2)cc1OC (configuration not stated) (tested in a mixture with another compound)
inactive: [1] 16.2% | [2] 17.1% | [3] 32.1% | [4] 19.6% | [5] 12.9% | [6] 30.1%

c1ccc2c(c1)[nH]c1ccncc12
inactive: [1] -0.85% | [2] 0.1% | [3] -1.6% | [4] -40% | [5] -9.7% | [6] 3.7%

C(=C\c1cc(-c2ccc3ccccc3n2)nc2ccc3ccccc3c12)/c1ccc2ccccc2n1
inactive: [1] 9.7% | [2] -1.4% | [3] 26.9% | [4] 28.9% | [5] 25.5% | [6] -11.2%
